Assay results: PMC11006913
Residue numbers refer to the chain shown, from its start.

Key:
Assay in all cases: PBM; 200 nM protein, PBS
Details in all cases: dsDNA, one strand shown
[1] = molecular target: T1, SIX6 (Homo sapiens, UniProt O95475 114-200, L167I)
T1 sequence: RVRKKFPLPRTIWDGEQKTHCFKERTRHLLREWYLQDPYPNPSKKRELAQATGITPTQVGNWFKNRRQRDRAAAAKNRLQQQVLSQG

[2] = molecular target: T2, SIX6 (Homo sapiens, UniProt O95475 114-200, L143V)
T2 sequence: T1 sequence with L30V, I54L

[3] = molecular target: T3, SIX6 (Homo sapiens, UniProt O95475 114-200, H141N)
T3 sequence: T1 sequence with H28N, I54L

[4] = molecular target: T4, SIX6 (Homo sapiens, UniProt O95475 114-200, T165P)
T4 sequence: T1 sequence with T52P, I54L

[5] = molecular target: T5, SIX6 (Homo sapiens, UniProt O95475 114-200, L167M)
T5 sequence: T1 sequence with I54M

[6] = molecular target: T6, SIX6 (Homo sapiens, UniProt O95475 114-200, L143M)
T6 sequence: T1 sequence with L30M, I54L

[7] = molecular target: T7, SIX6 (Homo sapiens, UniProt O95475 114-200, L143I)
T7 sequence: T1 sequence with L30I, I54L

[8] = molecular target: T8, SIX6 (Homo sapiens, UniProt O95475 114-200, T165G)
T8 sequence: T1 sequence with T52G, I54L

[9] = molecular target: T9, SIX6 (Homo sapiens, UniProt O95475 114-200, T139Q)
T9 sequence: T1 sequence with T26Q, I54L

[10] = molecular target: T10, SIX6 (Homo sapiens, UniProt O95475 114-200, T165A)
T10 sequence: T1 sequence with T52A, I54L

[11] = molecular target: T11, SIX6 (Homo sapiens, UniProt O95475 114-200, L167V)
T11 sequence: T1 sequence with I54V

[12] = molecular target: T12, SIX6 (Homo sapiens, UniProt O95475 114-200)
T12 sequence: T1 sequence with I54L

[13] = molecular target: T13, SIX6 (Homo sapiens, UniProt O95475 114-200, T165I)
T13 sequence: T1 sequence with T52I, I54L

Row | Sequence | binding signal [1] | binding signal [2] | binding signal [3] | binding signal [4] | binding signal [5] | binding signal [6] | binding signal [7] | binding signal [8] | binding signal [9] | binding signal [10] | binding signal [11] | binding signal [12] | binding signal [13]
1 | CTGATACC | 11.3 upbm affinity estimate (log intensity, higher = more binding, comparable within an allelic series) | 10.4 upbm affinity estimate (log intensity, higher = more binding, comparable within an allelic series) | 11.3 upbm affinity estimate (log intensity, higher = more binding, comparable within an allelic series) | 9.63 upbm affinity estimate (log intensity, higher = more binding, comparable within an allelic series) | 10.6 upbm affinity estimate (log intensity, higher = more binding, comparable within an allelic series) | 11 upbm affinity estimate (log intensity, higher = more binding, comparable within an allelic series) | 10.4 upbm affinity estimate (log intensity, higher = more binding, comparable within an allelic series) | 11.4 upbm affinity estimate (log intensity, higher = more binding, comparable within an allelic series) | 11.4 upbm affinity estimate (log intensity, higher = more binding, comparable within an allelic series) | 11.4 upbm affinity estimate (log intensity, higher = more binding, comparable within an allelic series) | 11 upbm affinity estimate (log intensity, higher = more binding, comparable within an allelic series) | 11.1 upbm affinity estimate (log intensity, higher = more binding, comparable within an allelic series) | 11.1 upbm affinity estimate (log intensity, higher = more binding, comparable within an allelic series)
2 | AGCGGTGG | 8.97 upbm affinity estimate (log intensity, higher = more binding, comparable within an allelic series) | 8.89 upbm affinity estimate (log intensity, higher = more binding, comparable within an allelic series) | 8.96 upbm affinity estimate (log intensity, higher = more binding, comparable within an allelic series) | 8.97 upbm affinity estimate (log intensity, higher = more binding, comparable within an allelic series) | 8.93 upbm affinity estimate (log intensity, higher = more binding, comparable within an allelic series) | 9.05 upbm affinity estimate (log intensity, higher = more binding, comparable within an allelic series) | 9 upbm affinity estimate (log intensity, higher = more binding, comparable within an allelic series) | 8.94 upbm affinity estimate (log intensity, higher = more binding, comparable within an allelic series) | 9.04 upbm affinity estimate (log intensity, higher = more binding, comparable within an allelic series) | 8.98 upbm affinity estimate (log intensity, higher = more binding, comparable within an allelic series) | 8.84 upbm affinity estimate (log intensity, higher = more binding, comparable within an allelic series) | 9.06 upbm affinity estimate (log intensity, higher = more binding, comparable within an allelic series) | 8.95 upbm affinity estimate (log intensity, higher = more binding, comparable within an allelic series)
3 | ATTATACC | 10.8 upbm affinity estimate (log intensity, higher = more binding, comparable within an allelic series) | 10.3 upbm affinity estimate (log intensity, higher = more binding, comparable within an allelic series) | 10.7 upbm affinity estimate (log intensity, higher = more binding, comparable within an allelic series) | 10.1 upbm affinity estimate (log intensity, higher = more binding, comparable within an allelic series) | 10.5 upbm affinity estimate (log intensity, higher = more binding, comparable within an allelic series) | 10.8 upbm affinity estimate (log intensity, higher = more binding, comparable within an allelic series) | 10.3 upbm affinity estimate (log intensity, higher = more binding, comparable within an allelic series) | 10.8 upbm affinity estimate (log intensity, higher = more binding, comparable within an allelic series) | 10.8 upbm affinity estimate (log intensity, higher = more binding, comparable within an allelic series) | 10.7 upbm affinity estimate (log intensity, higher = more binding, comparable within an allelic series) | 10.5 upbm affinity estimate (log intensity, higher = more binding, comparable within an allelic series) | 10.7 upbm affinity estimate (log intensity, higher = more binding, comparable within an allelic series) | 10.6 upbm affinity estimate (log intensity, higher = more binding, comparable within an allelic series)
4 | AGCGGGCC | 9.04 upbm affinity estimate (log intensity, higher = more binding, comparable within an allelic series) | 8.92 upbm affinity estimate (log intensity, higher = more binding, comparable within an allelic series) | 8.88 upbm affinity estimate (log intensity, higher = more binding, comparable within an allelic series) | 8.96 upbm affinity estimate (log intensity, higher = more binding, comparable within an allelic series) | 8.96 upbm affinity estimate (log intensity, higher = more binding, comparable within an allelic series) | 8.83 upbm affinity estimate (log intensity, higher = more binding, comparable within an allelic series) | 8.88 upbm affinity estimate (log intensity, higher = more binding, comparable within an allelic series) | 8.84 upbm affinity estimate (log intensity, higher = more binding, comparable within an allelic series) | 9.03 upbm affinity estimate (log intensity, higher = more binding, comparable within an allelic series) | 8.98 upbm affinity estimate (log intensity, higher = more binding, comparable within an allelic series) | 8.99 upbm affinity estimate (log intensity, higher = more binding, comparable within an allelic series) | 8.89 upbm affinity estimate (log intensity, higher = more binding, comparable within an allelic series) | 8.98 upbm affinity estimate (log intensity, higher = more binding, comparable within an allelic series)
5 | ATGACACC | 10.7 upbm affinity estimate (log intensity, higher = more binding, comparable within an allelic series) | 10.2 upbm affinity estimate (log intensity, higher = more binding, comparable within an allelic series) | 11.1 upbm affinity estimate (log intensity, higher = more binding, comparable within an allelic series) | 9.61 upbm affinity estimate (log intensity, higher = more binding, comparable within an allelic series) | 10.1 upbm affinity estimate (log intensity, higher = more binding, comparable within an allelic series) | 10.7 upbm affinity estimate (log intensity, higher = more binding, comparable within an allelic series) | 10.4 upbm affinity estimate (log intensity, higher = more binding, comparable within an allelic series) | 11.4 upbm affinity estimate (log intensity, higher = more binding, comparable within an allelic series) | 11.3 upbm affinity estimate (log intensity, higher = more binding, comparable within an allelic series) | 11.4 upbm affinity estimate (log intensity, higher = more binding, comparable within an allelic series) | 10.5 upbm affinity estimate (log intensity, higher = more binding, comparable within an allelic series) | 10.9 upbm affinity estimate (log intensity, higher = more binding, comparable within an allelic series) | 10.9 upbm affinity estimate (log intensity, higher = more binding, comparable within an allelic series)
6 | ATATCCTA | 10.8 upbm affinity estimate (log intensity, higher = more binding, comparable within an allelic series) | 10.2 upbm affinity estimate (log intensity, higher = more binding, comparable within an allelic series) | 10.8 upbm affinity estimate (log intensity, higher = more binding, comparable within an allelic series) | 9.8 upbm affinity estimate (log intensity, higher = more binding, comparable within an allelic series) | 10.6 upbm affinity estimate (log intensity, higher = more binding, comparable within an allelic series) | 10.7 upbm affinity estimate (log intensity, higher = more binding, comparable within an allelic series) | 10.2 upbm affinity estimate (log intensity, higher = more binding, comparable within an allelic series) | 10.8 upbm affinity estimate (log intensity, higher = more binding, comparable within an allelic series) | 10.9 upbm affinity estimate (log intensity, higher = more binding, comparable within an allelic series) | 10.7 upbm affinity estimate (log intensity, higher = more binding, comparable within an allelic series) | 10.6 upbm affinity estimate (log intensity, higher = more binding, comparable within an allelic series) | 10.7 upbm affinity estimate (log intensity, higher = more binding, comparable within an allelic series) | 10.7 upbm affinity estimate (log intensity, higher = more binding, comparable within an allelic series)
